Laboratory results taken from PubChem BioAssay (NCATS).
Records with an inconclusive call do not appear. Active and inactive are the calls of the source. Calls follow the shape of the dose curve; as a rule, active = well fitted inhibition curve with a large enough effect; inconclusive = small, poorly fitted or top-dose-only effect; inactive = flat fitted curve, though single readings scatter.

Columns and labels:
Assay in all cases: qHTS profiling for inhibitors of Plasmodium falciparum proliferation (AID 504749); also: nearly all actives have a fitted effect of over 60% in size
Settings in all cases: P. falciparum in erythrocytes, SYBR Green DNA, 72 h; series mostly up to 12.8 µM
C2A = system: C2A
In short: (§1)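 In a 72 h erythrocytic culture (37 C, humidified, 5% CO2) at 2.5% hematocrit and 0.3% starting parasitemia, compounds were tested; SYBR Green I in detergent lysis buffer stained parasite DNA overnight.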

CP185 = system: CP185
In short: as §1

CP211 = system: CP211
In short: as §1

CP217 = system: CP217
In short: as §1

CP250 = system: CP250
In short: as §1

CP252 = system: CP252
In short: as §1

CP256 = system: CP256
In short: as §1

CP291 = system: CP291
In short: as §1

CP305 = system: CP305
In short: as §1

CP325 = system: CP325
In short: as §1

CP329 = system: CP329
In short: as §1

CP335 = system: CP335
In short: as §1

Dd2 = system: Dd2
In short: as §1

ECU = system: ECU
In short: as §1

HB3 = system: HB3
In short: as §1

N140 = system: N140
In short: as §1

PC15 = system: PC15
In short: as §1

PC49 = system: PC49
In short: as §1

SC27B = system: SC27B
In short: as §1

TAB113 = system: TAB113
In short: as §1

Measured: Potency

C[n+]1ccccc1/C=N\O
inactive: all assays above

COc1ccccc1OC[C@H](O)COC(N)=O
inactive: all assays above

CCCN[C@@H](C)C(=O)Nc1c(C)csc1C(=O)OC
inactive: all assays above

COc1ccc(C[C@@H]2c3cc(OC)c(OC)cc3CC[N@+]2(C)CCC(=O)OCCCCCOC(=O)CC[N@@+]2(C)CCc3cc(OC)c(OC)cc3[C@H]2Cc2ccc(OC)c(OC)c2)cc1OC
inactive: all assays above

Cn1c(=O)c2c(ncn2C[C@@H](O)CO)n(C)c1=O
inactive: all assays above

CC1(C)S[C@@H]2[C@H](NC(=O)[C@H](C(=O)O)c3ccsc3)C(=O)N2[C@H]1C(=O)O
inactive: all assays above

CCC[C@H]1C(=O)N2C(N(C)C)=Nc3ccc(C)cc3N2C1=O
inactive: all assays above

NC(=O)OC[C@H](O)COc1ccc(Cl)cc1
inactive: all assays above

CN(N=O)C(=O)N[C@H]1[C@@H](O)[C@H](O)[C@H](CO)O[C@@H]1O
inactive: all assays above

O=c1[nH]c(=O)n([C@@H]2C[C@H](O)[C@H](CO)O2)cc1I
inactive: all assays above

COCCc1ccc(OC[C@H](O)CNC(C)C)cc1
inactive: all assays above

NS(=O)(=O)c1cc([C@@]2(O)NC(=O)c3ccccc32)ccc1Cl
inactive: all assays above
